# Screening results from PubChem.
# Hits are enriched below; roughly 5.2% of the tested compounds scored in any of these assays.
# Sfp PPTase inh: qHTS Assay for Inhibitors of Bacillus subtilis Sfp phosphopantetheinyl transferase (PPTase); AID 1490, 2009; Biochemical Sfp PPTase activity, qHTS; Potency, µM, for the others: largest response in the series, negative = inhibition, hits mostly inhibitors; 4'-phosphopantetheinyl transferase ffp (Bacillus subtilis), Q9F4F7; 310,000 compounds, 3.5% hits;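 further: the enzyme is Sfp with the accession as filed and its product quenches rhodamine fluorescence; 0% = enzyme reaction without inhibitor and -100% = no enzyme wells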
#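 Fluorescence-quenching assay with 15 nM Sfp, 5 uM rhodamine-CoA and 12.5 uM BHQ-2-labelled ybbR peptide in pH 7.6 Hepes/MgCl2 buffer. Enzyme was pre-incubated with compound for 15 min at room temperature. Rate was taken from the 30-min fluorescence change (525/598 nm).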
# VDR inhibitor: Inhibitors of the vitamin D receptor (VDR): qHTS; VDR-SRC2-3 peptide fluorescence polarization, 2 h; Vitamin D3 receptor (Homo sapiens), P11473; AID 504847, 2011; 400,000 compounds, 0.93% hits; Potency, µM, for the others: max response, negative = inhibition, hits mostly inhibitors
# Target sequence (P11473 whole entry, looked up): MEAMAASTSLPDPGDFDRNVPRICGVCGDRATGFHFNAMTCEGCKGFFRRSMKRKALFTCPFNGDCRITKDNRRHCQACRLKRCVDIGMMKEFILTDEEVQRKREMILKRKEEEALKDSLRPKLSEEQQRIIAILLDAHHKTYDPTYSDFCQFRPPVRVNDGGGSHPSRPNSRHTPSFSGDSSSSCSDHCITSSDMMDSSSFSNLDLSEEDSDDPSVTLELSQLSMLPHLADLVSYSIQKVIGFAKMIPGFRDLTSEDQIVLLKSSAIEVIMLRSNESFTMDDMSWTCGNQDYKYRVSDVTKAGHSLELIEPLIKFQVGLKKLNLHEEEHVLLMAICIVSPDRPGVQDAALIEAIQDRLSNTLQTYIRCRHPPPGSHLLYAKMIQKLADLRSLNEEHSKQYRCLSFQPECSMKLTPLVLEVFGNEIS
#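 Measured by FP: displacement of SRC2-3 coactivator peptide from VDR by library compounds, following a two-hour ambient incubation.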
# rTrxR1 inhibitor: qHTS Assay for Inhibitors of Mammalian Selenoprotein Thioredoxin Reductase 1 (TrxR1): qHTS. Thioredoxin reductase 1, cytoplasmic (Rattus norvegicus), O89049. recombinant rTrxR1, NADPH fluorescence consumption, selenite substrate. Potency, µM (doses to about 114 µM), without a hit: at the highest dose activity change, negative = inhibition, most hits filed as inhibitors. 390,000 compounds, 1% hits; further: nearly all actives have a fitted effect of over 65% in size
#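 Rat TrxR1 (90 nM in the dispensed reagent) was pre-reduced with 400 uM NADPH for 5 min at room temperature, then incubated with compound for 15 min. After 400 uM selenite was added, NADPH fluorescence (Ex 340/Em 450 nm) was followed for 8 min.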
# TrxR1 substrate: qHTS Assay for Substrates of Mammalian Selenoprotein Thioredoxin Reductase 1 (TrxR1): qHTS. 390,000 compounds, 0.01% hits. Potency, µM (series often up to 114 µM), for the others: at the highest dose activity change, negative = substrate turnover. purified TrxR1 substrate turnover, NADPH consumption readout; further: nearly all actives have a fitted effect of over 50% in size
#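 Rat TrxR1, dispensed at 90 nM, was prereduced with 400 uM NADPH (final) for 5 min at ~22 deg C, then incubated with compound 15 min before 400 uM selenite. A first-read NADPH fluorescence drop versus no-compound background flagged substrates.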
# mIDH1 inhibitor: qHTS for Inhibitors of mutant isocitrate dehydrogenase 1 (IDH1): qHTS; Isocitrate dehydrogenase [NADP] cytoplasmic (Homo sapiens), O75874; IDH1-R132H enzyme, NADPH consumption, diaphorase/resazurin fluorescence; Potency, µM (titrated, usually from 76.6 µM), without a hit: at the highest dose activity change, negative = inhibition, most hits filed as inhibitors; 390,000 compounds, 0.093% hits; further: nearly all actives have a fitted effect of over 65% in size
#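 IDH1-R132H (0.5 ug/mL dispensed) in pH 7.5 Tris buffer was preincubated 30 min with compound, then given a substrate mix of 0.016 mM NADPH and 2 mM alpha-KG for 80 min at room temperature; remaining NADPH was read by diaphorase/resazurin fluorescence.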
# PLK1 PBD block: qHTS for Inhibitors of PLK1-PDB (polo-like kinase 1 - polo-box domain): Primary Screen; 360,000 compounds, 2.8% hits; Plk1 PBD binding of FITC phosphopeptide, fluorescence polarization; Potency, µM, inactives show max response, negative = inhibition, most hits filed as inhibitors; AID 720504, 2013; further: series mostly up to about 57 µM; nearly all actives have a fitted effect of over 65% in size
# Active calls of the source: *; ? = inconclusive; · = no result shown; ! = a repeat was not active; [ ] = remark or other dose. The call rests on the fitted dose curve; in most records, active means well fitted curve in the direction sought with a large enough effect; inconclusive means small, poorly fitted or top-dose-only effect, or another doubt; inactive means no such curve, though single readings can be large; an effect the other way counts as inactive or inconclusive. Unless noted, on the % scale 0 is the no-effect control and ±100 the full control effect; potency means the concentration at half of the fitted maximal effect.
SMILES,Sfp PPTase inh,VDR inhibitor,rTrxR1 inhibitor,TrxR1 substrate,mIDH1 inhibitor,PLK1 PBD block
CCOc1cc(/C=C2/C(=N)N3C(=NC2=O)SN=C3S(=O)(=O)C(C)C)ccc1OC(=O)c1ccco1,-11%,?,?,-12%,3%,27µM*
Nc1c(C(=O)O)sc2nc3c(cc12)CCCC3,-15%,-26%,23%,-1%,-3%,-13%
CCCCNC(=O)C1C(c2ccc(OC)cc2)=Nc2ccccc2N1C(=O)Cc1cc(OC)cc(OC)c1 (configuration not stated),·,·,·,·,·,-12%
CCOC(=O)c1c(NC(=O)c2nc(S(C)(=O)=O)ncc2Cl)sc(C(C)=O)c1C,·,-29%,1.4µM*,4%,-6%,·
COc1ccc2[nH]c3c(=O)n(CCCC(=O)NC4CCCCC4C)c(=S)[nH]c3c2c1 (configuration not stated),-1%,-3%,20%,0%,3%,30µM*
C#CCOCCOCCOCCNc1nc(N2CCN(C(=O)[C@H](CCCCN)n3cc([C@@H](N)CC(C)C)nn3)CC2)nc(N2CCN(C(=O)[C@H](Cc3cc4ccccc4[nH]3)n3cc([C@@H](N)Cc4ccc(O)cc4)nn3)CC2)n1,-17%,0%,45µM*,8%,2%,-5%
CCCOc1ccc(C(=O)NCc2ccco2)cc1,11%,22%,5%,9%,1%,-4%
COc1ccccc1OCC(=O)N1CCCC(Nc2ccc(C)c(C)c2)C1 (configuration not stated),3%,-16%,-15%,-8%,7%,-14%
O=C(Nc1nnc(COc2ccc(Cl)cc2)s1)C1CCCO1 (configuration not stated),13µM*,-9%,-43%,5%[11.4 µM],-6%,6µM*
CC(=O)Cc1nsc(NC(=O)c2ccc(COc3ccccc3C)o2)n1,19%,13%,-4%,-2%,-3%,-7%
O=C(NCCN1CCOCC1)c1ccc(Cl)c(Cl)c1,7%,3%,24%,-1%,2%,0%
CCOC(=O)C1CCCN(C(c2ccccn2)c2c(C)[nH]c3ccccc23)C1 (configuration not stated),45µM*,-7%,6%[57.1 µM],10%[57.1 µM],20%,-16%
COc1cc(C(=O)NCCCNc2nc3cc(C)c(C)cc3cc2C#N)cc(OC)c1OC,79µM*,-11%,19%,79%,-1%,-19%
CCN(CCCNC(=O)CCc1nc(-c2ccc(C)cc2)no1)c1cccc(C)c1,13%,-15%,9%[57.1 µM],0%[57.1 µM],2%,24µM*
COc1ccc(N2CC(NC(=O)C(c3ccccc3)c3ccccc3)CC2=O)cc1 (configuration not stated),·,-1%,5%[57.1 µM],3%[57.1 µM],17%,·
O=C(NC1CCCC1)C(c1ccncc1)N(Cc1ccccc1)C(=O)c1ccc(-c2ccccc2)[nH]1 (configuration not stated),18µM*,10%,?,-3%,8%,-1%
COc1cccc(NC(=O)CCS(=O)(=O)c2cc3c(cc2Cl)NC(=O)CO3)c1,3%,1%,22%,4%,1%,-17%
Cc1ccc(NC(=O)CCC(=O)OCc2ccc(Br)cc2)cc1,4%,-27%,-3%[57.1 µM],-3%[57.1 µM],8%,27µM*
O=C(O)C(Cc1ccc2c(c1)oc1ccccc12)NCP(=O)(O)O (configuration not stated),-20%,1%,·,·,·,·
C/C=C1\COC(C(=O)NC)(C(F)(F)F)C=C1C=C1CCCCC1 (configuration not stated),-7%,?,1.4µM*,0%,·,·
COC(=O)c1ccc(Cl)c(NC(=O)C2CCN(S(=O)(=O)Cc3ccccc3)CC2)c1,·,31%,7%,-10%,0%,·
CC(C)Cn1c(N)c(C(=O)COC(=O)c2cc(-c3ccccc3)nc3ccccc23)c(=O)n(C)c1=O,8%,0%,9%[57.1 µM],7%[57.1 µM],-2%,4%
CC(C)NC(=O)Nc1nnc([C@H]2C[C@H](O)[C@@H](CO)O2)s1,·,·,·,·,·,0%
O=C(N/C(=C\c1ccc(-c2ccccc2)o1)C(=O)N1CCOCC1)c1ccccc1,-2%,8%,10%[57.1 µM],-10%,-1%,27µM*
O=C(COC(=O)c1cnccn1)c1ccc([N+](=O)[O-])cc1,20µM*,?,-7%,-6%,-3%,-15%
SMILES,Sfp PPTase inh,VDR inhibitor,rTrxR1 inhibitor,TrxR1 substrate,mIDH1 inhibitor,PLK1 PBD block
OC1=C(O)c2nc3cc(C(F)(F)F)ccc3nc21,50µM*,-7%,2µM*,-5%,-1%,?
COc1cc(-c2nn3c(COc4ccccc4)nnc3s2)cc(OC)c1OC,56µM*,?,31%,25%,2%,27µM*
O=C(c1ccco1)N1CCN(C(=O)c2cc(-c3ccncc3)nc3ccc(Br)cc23)CC1,·,6%,-60%,5%,4%,-11%
CCc1c(C)nc(SCC(=O)N2CCN(c3ccccc3)CC2)[nH]c1=O,10%,-3%,18%,1%,0%,-21%
CCCN1CCN(C(=O)Cn2c(-c3cccs3)cc3ccccc32)CC1,·,18%,9%,38%,-4%,·
C=CCn1c(NC(=O)c2ccccc2Cl)c(C#N)c2nc3ccccc3nc21,79µM*,35µM*,?,?,12%,-29%
CCOC(=O)c1sc2nc(CSc3ccccc3)nc(N3CCCN(C)CC3)c2c1C,50µM*,-19%,0%[57.1 µM],-7%[57.1 µM],-4%,-10%
O=C(c1ccc(S(=O)(=O)N2CCC(c3nc4ccccc4[nH]3)CC2)cc1)N1CCOCC1,50µM*,-15%,13%,8%,-2%,-6%
Cc1nc2nc(C)n(CCN3CCOCC3)c(=O)c2c(-c2cccc([N+](=O)[O-])c2)c1C(=O)CCCCCCCCCCN1CCC(c2ccccc2)(c2ccccc2)CC1,·,-4%,12%[11.4 µM],12%[57.1 µM],-5%,1%
CCOc1cc(/C=C2\C(=N)N3N=CSC3=NC2=O)ccc1OS(=O)(=O)c1ccccc1,10%,?,-18%[57.1 µM],-3%[57.1 µM],-8%,24µM*
COc1ccc(C(=O)NCc2nnc(SCC(=O)Nc3ccccc3)n2-c2ccc(F)cc2)cc1,·,-6%,1%,1%,21%,·
COc1ccc2cc(C#N)c(=O)oc2c1,27%,0%,·,·,·,·
COc1ccc(NC(=O)c2cccc3c2C(=O)N(C2CCCCC2)C3)cc1,-6%,27%,21%,6%,-5%,5%
Cc1cccc2sc(NNC(=O)c3cc(=O)c4ccccc4o3)nc12,45µM*,?,-18%,-5%,13%,?
CCOC(=O)c1csc(NC(=O)CN2CCOCC2)n1,-1%,7%,4%,0%,4%,-10%
COc1ccc(C2(c3ccc(OC)cc3)NC(=O)N(CC(=O)NC(C)C)C2=O)cc1,17%,-15%,-1%[57.1 µM],-1%[57.1 µM],-7%,-8%
CCOC(=O)C(=O)Nc1nnc2n1CCS2,·,-11%,17%[57.1 µM],-3%[57.1 µM],-15%,·
C#CCOCCOCCOCCNc1nc(N2CCN(C(=O)[C@H](CCCCN)n3cc([C@@H](N)CO)nn3)CC2)nc(N2CCN(C(=O)[C@H](Cc3cc4ccccc4[nH]3)n3cc([C@@H](N)Cc4ccc(O)cc4)nn3)CC2)n1,-3%,·,·,·,·,·
COc1ccc(CNC(=O)COC(=O)c2ccco2)cc1,6%,-14%,19%[57.1 µM],9%[57.1 µM],-1%,-8%
